Consider 64 molecules from PubChem BioAssay AID1578 (Sanford-Burnham Center for Chemical Genomics, 2009).

SMILES strings stand for the structures. In all, about 290,000 compounds went through this assay and about 3,000 (1%) were called active. Shown is part of a subset that was picked to be rich in actives. Unmarked numbers belong to inactive results. Rule as the data show it: active = inhibition mostly above about 36% (no sharp cut-off); inactive = mostly below about 34%.

This assay is described as follows: inhibition of NOD1-driven NF-kB reporter – cell-based, luminescence, uHTS, primary screen (AID 1578).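 Also: HEK-293T reporter cells stimulated with the NOD1 agonist gamma-tri-DAP.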 The conditions noted are these: NOD1-driven NF-kB luciferase reporter cells, at 4 µM, hits give high values. Background: Reporter assays use an easily measured gene product as a stand-in for the process of interest.
As usually defined, the inhibition is the change of the read-out against control, counted positive when it falls. Take `COc1ccc(/C=C/c2c(-c3ccc(OC)cc3)oc3ccc(-c4ccc(OC)cc4)cc23)cc1`: the inhibition is -16.5%.

Consider `CCOc1ccccc1N(C)S(=O)(=O)c1ccc2c(c1)N(C(C)=O)CCO2`, for which the inhibition was 5.2%.

Turning to `CCOC(=O)N1CCC(N(CCN(C)C)C(=S)Nc2cc(C)cc(C)c2)CC1`, the inhibition was -15.3%.

For `Cc1ccc(OCCCn2cc(C#N)c3ccccc32)cc1`, the inhibition is 26.6%.

In the case of `Cc1ccc(CN2CCN(Cc3cccn3-c3ccc(Cl)cn3)CC2CCO)o1` (centres undefined), the inhibition is -17.4%.

On to `Cc1ccc(-c2nc(-c3ccccn3)no2)cc1Cl`, for which the inhibition is 71.4% (active).

Turning to `CCCCCCCN1C2=NCCN2c2ccccc21`, the inhibition is 35.9% (active).

For the molecule `Cc1cccc(-c2nc(CS(=O)CC(=O)NC(C)CCc3ccccc3)c(C)o2)c1` (centres undefined), the inhibition was 20.6%.

As to `COc1ccccc1CNC(=O)COC(=O)CNS(=O)(=O)c1ccc(C)cc1`, the inhibition is -3%.

Consider `CCOC(=O)N1CCN(S(=O)(=O)c2cc(Br)cnc2N)CC1`, for which the inhibition was 10.4%.

As to `CCOP(=O)(OCC)C(NC(C)=O)C(=O)c1ccccc1` (centres undefined), the inhibition was -30.2%.

Turning to `O=C(Sc1nnc(-c2ccccc2)o1)N1c2ccccc2Sc2ccccc21`, the inhibition is -37.4%.

`c1cc2c(cc1C1=NNC(=NC3CC3)SC1)OCCO2`: the inhibition was 96.6% (active).

As for `Cc1ccc(C(=O)c2coc3cc([N+](=O)[O-])c(O)c([N+](=O)[O-])c23)cc1`, the inhibition was 21.2%.

As to `CCN1CCN(C(c2cccs2)C(C)NC(=O)C(=O)N2CCCCC2)CC1` (centres undefined), the inhibition was -23.8%.

Regarding `CN(Cc1ccon1)Cc1cn(C)nc1-c1ccc2c(c1)OCCO2`, the inhibition is -26.3%.

For the molecule `COc1ccc(OC)c(/C=N\NC(=O)c2c(C)nc3cc(C)ccn23)c1`, the inhibition was -8.5%.

`O=C(c1ccco1)N1CCN(c2ncnc3c2nnn3Cc2ccccc2Cl)CC1`: the inhibition is 11.1%.

`O=C1NC(=O)/C(=C\c2ccc(OCc3cccc(C(=O)O)c3)c(Cl)c2)N1`: the inhibition was -17.1%.

Turning to `O=C(Nc1ccccc1C(=O)NCc1ccccc1)c1ccco1`, the inhibition was -14.6%.

Consider `CCn1cc([N+](=O)[O-])c(C(=O)N2N=C(c3ccc(Cl)c(Cl)c3)CC2c2ccccc2O)n1` (centres undefined), for which the inhibition was -14.7%.

`Cc1ccc(S(=O)(=O)CC(=O)Nc2cc(C)on2)cc1`: the inhibition is 24.4%.

Consider `O=[N+]([O-])c1ccccc1C1Nc2cccc3cccc(c23)N1`, for which the inhibition was 105% (active).

Consider `COC(=O)c1scc(C)c1NC(=O)c1ccc(Cl)cc1`, for which the inhibition is -13.3%.

Take `O=C(Cc1cccc2ccccc12)N/N=C1\CCCc2ccccc21`: the inhibition was 13%.

As for `CN(C)c1ccc(/C=C/c2c([N+](=O)[O-])c(=O)n(C)c(=O)n2C)cc1`, the inhibition was -9.1%.

As for `Cc1cccc(NC(=S)/N=C(\N)Nc2nc(C)c3cc(C)ccc3n2)c1`, the inhibition was 23.1%.

As for `O=[N+]([O-])c1ccc(Sc2cccc[n+]2[O-])c2nonc12`, the inhibition is 106% (active).

For `O=C(NC1CC1)c1ccc(CS(=O)c2ccccc2)o1` (centres undefined), the inhibition is -19%.

As to `O=C(Nc1nc2cc3c(cc2s1)OCCO3)c1ccc([N+](=O)[O-])o1`, the inhibition is -22.1%.

Consider `NC(=NCCCCCCN=C(N)/N=C(\N)Nc1ccc(Cl)cc1)/N=C(\N)Nc1ccc(Cl)cc1`, for which the inhibition was 46.6% (active).

On to `CCOc1ccccc1Nc1ncnc2ccc(Br)cc12`, for which the inhibition was -11.1%.

`Cc1ccc(Nc2nnc(-c3ccc4c(c3)OCO4)o2)c(C)c1`: the inhibition is -19.5%.

Turning to `Cc1ccc2c(C)nc(Nc3nc(CSc4nc5ccccc5[nH]4)cc(=O)[nH]3)nc2c1`, the inhibition is 90.5% (active).

Consider `CC(=O)N1CCOc2ccc(S(=O)(=O)NC(C)c3ccccc3)cc21` (centres undefined), for which the inhibition was 1.8%.

As to `Cc1c(C)c2c(OCC(=O)N3CCC(C(=O)O)CC3)cc3c(c2oc1=O)CCC(C)(C)O3`, the inhibition is -8.2%.

Turning to `Cc1cccc(C(=O)Oc2ccccc2C(=O)N2CCOCC2)c1`, the inhibition was -8.5%.

On to `CCCC(=O)NC(C)c1nc2ccccc2n1C(C)C` (centres undefined), for which the inhibition is -2.5%.

Turning to `CCSc1nsc(NC(=O)Nc2ccccc2F)n1`, the inhibition is -1.8%.

In the case of `O=C(CCCCl)Nc1c2c(nn1-c1ccccc1)CSC2`, the inhibition was -34.6%.

For `CC(=O)c1csc(Nc2ccccc2Cl)n1`, the inhibition was -3%.

For `COc1ccc(C(CC(=O)O)NC(=O)C2CCCCC2)cc1` (centres undefined), the inhibition is 19.1%.

As for `CCc1ccc(-n2cccc2/C=C2/C(=N)N3C(=NC2=O)SN=C3S(C)(=O)=O)cc1`, the inhibition was 1.2%.

For `Fc1ccc(-c2ccnn2-c2ccccc2)cc1`, the inhibition is -18.4%.

For the molecule `CCC(=O)Nc1cccc(C2=NOC3(C2)C[C@H](C(N)=O)N(C(=O)Cc2ccc([N+](=O)[O-])cc2)C3)c1` (some centres undefined), the inhibition was 0%.

Consider `Cc1nc2nc[nH]n2c(=O)c1CC(=O)O`, for which the inhibition is 14.8%.

For `Cc1ccc(CS(=O)(=O)CCC(=O)NCCC(C)C)cc1`, the inhibition was -16.6%.

As to `CCOC(=O)c1ccc(NS(=O)C23CC4CC(CC(C4)C2)C3)cc1` (centres undefined), the inhibition was -39.1%.

For the molecule `O=c1[nH]c(CCl)nc2cc(-c3ccc(Cl)cc3)sc12`, the inhibition is 92.6% (active).

As for `Cc1cccc(N2CCN(C(=O)c3cc(S(=O)(=O)N4CCOCC4)cn3C)CC2C)c1` (centres undefined), the inhibition is -17.7%.

As to `CCCCCC1CC(=O)N(Cc2ccc(Cl)cc2)C(=O)N1` (centres undefined), the inhibition was 7.7%.

Turning to `Cc1ccc2cc(C#N)c(NCCNC(=S)NCCCN(C)C)nc2c1C`, the inhibition was -23.4%.

As for `COc1ccc(C(c2nnnn2C(C)C)N2CCN(C(=O)c3ccco3)CC2)cc1` (centres undefined), the inhibition is 10.7%.

Take `COc1ccc(NC(=O)CN(C)C(=O)c2ccc(-c3cccc(C(F)(F)F)c3)o2)cc1`: the inhibition is -14.7%.

Regarding `COc1ccc(OC)c(-n2c(-c3cccc(C)c3)n[nH]c2=S)c1`, the inhibition was -42.7%.

For `c1ccc(OCc2nc3ccccc3s2)cc1`, the inhibition is -39.1%.

As to `Cc1ccc(/C=[N+](/[O-])C2SC(=S)N(C)C2(C)C)cc1` (centres undefined), the inhibition was -10.5%.

For `O=C(O)c1cccc(N/N=C/c2ccc(-c3ccccc3)cc2)c1`, the inhibition was 3.6%.

As for `CCn1cc([N+](=O)[O-])c(C(=O)Nc2nc(-c3ccc(C)cc3)c(C)s2)n1`, the inhibition was 2.6%.

Take `CCOC(=O)N1CCN(C(=O)c2cc3cc(OC)c(OC)cc3[nH]2)CC1`: the inhibition was -3.4%.

Take `O=C(c1ccc(Cl)c(S(=O)(=O)N2CCCCCC2)c1)N1CCCC1`: the inhibition was 0.4%.

On to `O=C(Nc1nc(-c2ccccc2)c(-c2ccccc2)o1)c1ccc(F)cc1`, for which the inhibition was 97.4% (active).

`Cc1cccn2cc(-c3cc4ccccc4oc3=O)nc12`: the inhibition is -21.9%.

Turning to `CNC(=O)Cc1csc2ccc(C)cc12`, the inhibition was 41.4% (active).
